# Experimental data published in PubChem BioAssay (NCATS).
# A number with no mark means an inactive call. Results filed as inconclusive are left out. Activity calls are given as the source filed them. Unless noted, calls follow the shape of the dose curve; as a rule, active = well fitted curve in the direction sought with a large enough effect; inconclusive = small, poorly fitted or top-dose-only effect, or another doubt; inactive = no such curve, though single readings can be large; an effect the other way counts as inactive or inconclusive.
# Columns and labels:
# [1] = AP1 Signaling Pathway (AID 357; active = well fitted curve in either direction with a large enough effect, not every such curve was filed as active; also: % is scaled to controls: 0 for no effect and ±100 for the full control effect); conditions: ME-180 AP-1-bla reporter, EGF-induced, beta-lactamase ratio, 5 h; at 7.69 µM (top of the series) unless noted
# How it was run: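 ME-180 cells with beta-lactamase reporter under AP-1 response element, stimulated with EC50 EGF; compounds tested in titration series, 5 h at 37 °C. CCF4 substrate added 2.5 h at room temperature; 460/530 nm emission ratio gave %activity and AC50.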
# [2] = target: Cytochrome P450 1A2 (Homo sapiens) (UniProt P05177); experiment: p450-cyp1a2 (AID 410; calls by dose curve; also: potency is read from the fitted curve at half-maximal effect)
# Chain of Cytochrome P450 1A2 (Homo sapiens) (P05177 whole entry, looked up): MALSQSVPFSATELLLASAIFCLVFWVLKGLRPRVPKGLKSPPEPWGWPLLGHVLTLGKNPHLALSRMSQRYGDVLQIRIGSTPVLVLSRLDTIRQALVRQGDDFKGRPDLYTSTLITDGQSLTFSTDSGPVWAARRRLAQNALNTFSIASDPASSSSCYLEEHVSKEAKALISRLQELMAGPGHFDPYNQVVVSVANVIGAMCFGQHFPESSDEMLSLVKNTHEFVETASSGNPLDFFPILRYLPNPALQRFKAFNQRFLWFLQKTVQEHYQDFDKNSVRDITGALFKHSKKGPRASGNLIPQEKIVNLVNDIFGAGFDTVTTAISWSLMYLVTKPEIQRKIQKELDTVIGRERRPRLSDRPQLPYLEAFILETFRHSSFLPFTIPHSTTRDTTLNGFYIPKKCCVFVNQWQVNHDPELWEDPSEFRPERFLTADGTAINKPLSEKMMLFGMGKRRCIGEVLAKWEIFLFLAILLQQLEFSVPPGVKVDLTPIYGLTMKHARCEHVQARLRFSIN
# How it was run: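 Luminescent readout of luciferin formed from Luciferin-ME by human CYP1A2; data normalized against complete inhibition by 57 uM furafylline. Enzyme 20nM, substrate 100uM at Km, 100mM KPO4 buffer, 60 min reaction at room temperature.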
# [3] = NFAT Signaling Pathway (AID 444; active = well fitted curve in either direction with a large enough effect, not every such curve was filed as active;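 also: carbachol stimulus at about its EC50 of 1 µM final; % is scaled to controls: 0 for no effect and ±100 for the full control effect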); conditions: Jurkat NFAT-bla M1, carbachol, beta-lactamase ratio, 5 h; at 7.69 µM (top of the series) unless noted
# How it was run: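 Jurkat cells with NFAT-driven β-lactamase reporter and co-expressed M1 receptor, stimulated with carbachol (final 1 uM, ~EC50), compound titration, 5 h at 37 °C. CCF4 loaded 1 h at RT; 460/530 nm ratio gave %activity and AC50.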
# [4] = Stat Signaling Pathway (AID 446; active = well fitted curve in either direction with a large enough effect, not every such curve was filed as active;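 also: ME-180 cervical cancer cells given 40 pM IL-6 alongside compound; SIE-controlled beta-lactamase reporter measured as 460/530 nm FRET emission ratio; % is scaled to controls: 0 for no effect and ±100 for the full control effect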); conditions: ME-180 SIE beta-lactamase reporter, IL-6 stimulated, 5 h; at 7.69 µM (top of the series) unless noted
# How it was run: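 Reporter line: ME-180 cervical carcinoma, SIE-beta-lactamase. Treatment: compound with 40 pM IL-6, 5 hrs, 37 C, in low-serum OPTI-MEM with 10 mM HEPES pH 7.3. Detection: 460/530 nm fluorescence.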
# [5] = target: Glucocorticoid receptor (Homo sapiens) (UniProt P04150); experiment: GR-GFP Redistribution (AID 450;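 active = compounds whose dose series gives a full or clear partial fitted curve of increased nuclear translocation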; also: potency is read from the fitted curve at half-maximal effect); conditions: U2OS GR-GFP nuclear translocation, laser cytometry, 2 h
# Chain of Glucocorticoid receptor (Homo sapiens) (P04150 whole entry, looked up, the tested form may be a part): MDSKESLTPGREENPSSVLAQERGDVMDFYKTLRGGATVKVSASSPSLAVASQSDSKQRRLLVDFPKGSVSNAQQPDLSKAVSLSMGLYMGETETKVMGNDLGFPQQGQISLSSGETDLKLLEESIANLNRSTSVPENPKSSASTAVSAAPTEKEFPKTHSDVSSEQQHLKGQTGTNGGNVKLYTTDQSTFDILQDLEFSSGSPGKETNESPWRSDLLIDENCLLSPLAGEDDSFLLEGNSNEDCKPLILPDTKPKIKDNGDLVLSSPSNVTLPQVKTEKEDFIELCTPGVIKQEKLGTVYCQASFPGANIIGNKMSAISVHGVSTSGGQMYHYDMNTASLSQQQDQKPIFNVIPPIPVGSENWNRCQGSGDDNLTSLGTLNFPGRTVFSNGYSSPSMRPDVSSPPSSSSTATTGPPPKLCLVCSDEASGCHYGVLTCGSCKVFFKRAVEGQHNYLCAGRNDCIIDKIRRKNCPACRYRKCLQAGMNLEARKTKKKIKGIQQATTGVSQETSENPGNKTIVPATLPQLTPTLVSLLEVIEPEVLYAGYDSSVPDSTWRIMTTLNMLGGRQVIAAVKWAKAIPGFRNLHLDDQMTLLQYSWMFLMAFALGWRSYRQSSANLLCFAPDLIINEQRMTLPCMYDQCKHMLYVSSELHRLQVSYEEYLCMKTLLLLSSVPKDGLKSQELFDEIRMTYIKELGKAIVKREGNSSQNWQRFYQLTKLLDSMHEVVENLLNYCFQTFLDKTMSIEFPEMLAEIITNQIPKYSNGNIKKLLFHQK
# [6] = target: Glucocorticoid receptor (Homo sapiens) (UniProt P04150); experiment: GR-EFC Redistribution (AID 451; calls by dose curve; also: potency is read from the fitted curve at half-maximal effect); conditions: CHO-K1 GR-EFC translocation, beta-gal luminescence, 2 h
# How it was run: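 CHO-K1 cells expressing nuclear EA and GR-ED fragments of b-gal; compounds titrated up to 46 uM final, 2 h at 37 C. GR nuclear translocation read as complemented b-gal luminescence after 1 h RT detection.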
# [7] = target: Mitogen-activated protein kinase 10 (Mus musculus) (UniProt Q61831); experiment: JNK3 AlphaScreen Assay (AID 530; active = well fitted curve in either direction with a large enough effect, not every such curve was filed as active;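 also: kinase came from lysate of stimulated human HepG2 cells; signal reports phosphorylation of biotinylated GST-cJun 1-79 at Ser73 with 10 µM ATP; % is scaled to controls: 0 for no effect and ±100 for the full control effect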)
# How it was run: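 Pre-activated (IL-1β/TNFα) JNK3 in HepG2 lysates phosphorylates biotin-GST-cJun(1-79), 10 uM ATP; anti-phospho-cJun(Ser73) AlphaScreen read at room temperature, pH 7.6 Tris buffer. Compounds pre-incubated 15 min as titrations.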
# [8] = target: Cytochrome P450 3A4 (Homo sapiens) (UniProt P08684); experiment: qHTS Assay for Inhibitors and Substrates of Cytochrome P450 3A4 (AID 884); also: potency is read from the fitted curve at half-maximal effect; nearly all actives have a fitted effect of over 50% in size
# Chain of Cytochrome P450 3A4 (Homo sapiens) (P08684 whole entry, looked up): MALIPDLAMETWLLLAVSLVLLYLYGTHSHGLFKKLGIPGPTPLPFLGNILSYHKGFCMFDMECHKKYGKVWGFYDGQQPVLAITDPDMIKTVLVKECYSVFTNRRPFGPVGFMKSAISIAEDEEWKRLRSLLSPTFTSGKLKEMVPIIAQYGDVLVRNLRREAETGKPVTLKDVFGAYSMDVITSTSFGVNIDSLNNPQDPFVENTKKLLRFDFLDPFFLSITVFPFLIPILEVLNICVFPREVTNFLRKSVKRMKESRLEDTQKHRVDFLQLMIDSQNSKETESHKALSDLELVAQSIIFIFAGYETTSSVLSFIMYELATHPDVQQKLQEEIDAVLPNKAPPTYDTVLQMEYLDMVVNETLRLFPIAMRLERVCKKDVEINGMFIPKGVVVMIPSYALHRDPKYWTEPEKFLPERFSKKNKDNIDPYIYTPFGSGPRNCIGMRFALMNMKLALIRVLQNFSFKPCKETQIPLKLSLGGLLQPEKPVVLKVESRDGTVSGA
# How it was run: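 20 nM human CYP3A4 with 25 uM Luciferin-PPXE (at KM) in 200 mM KPO4, preincubated 10 min with compound; NADPH regeneration started a 60 min RT reaction. Luciferin detected by luminescence, normalized to 57 uM ketoconazole as full inhibition.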
# [9] = target: Cytochrome P450 3A4 (Homo sapiens) (UniProt P08684); experiment: qHTS Assay for Activators of Cytochrome P450 3A4 (AID 885); also: nearly all actives have a fitted effect of over 65% in size
# How it was run: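 Signal was normalized against complete inhibition by 57 uM ketoconazole. The reaction used 20nM CYP3A4 with 25uM Luciferin-PPXE, 10-min compound preincubation and a 60-min NADPH-supported step at RT.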
# [10] = target: Dual specificity protein kinase CLK4 (Homo sapiens) (UniProt Q9HAZ1); experiment: qHTS Assay for Inhibitors of CDC-like Kinase 4 (Kinase-Glo Assay) (AID 1770); also: nearly all actives have a fitted effect of over 65% in size; also: potency is read from the fitted curve at half-maximal effect
# Chain of Dual specificity protein kinase CLK4 (Homo sapiens) (Q9HAZ1 whole entry, looked up): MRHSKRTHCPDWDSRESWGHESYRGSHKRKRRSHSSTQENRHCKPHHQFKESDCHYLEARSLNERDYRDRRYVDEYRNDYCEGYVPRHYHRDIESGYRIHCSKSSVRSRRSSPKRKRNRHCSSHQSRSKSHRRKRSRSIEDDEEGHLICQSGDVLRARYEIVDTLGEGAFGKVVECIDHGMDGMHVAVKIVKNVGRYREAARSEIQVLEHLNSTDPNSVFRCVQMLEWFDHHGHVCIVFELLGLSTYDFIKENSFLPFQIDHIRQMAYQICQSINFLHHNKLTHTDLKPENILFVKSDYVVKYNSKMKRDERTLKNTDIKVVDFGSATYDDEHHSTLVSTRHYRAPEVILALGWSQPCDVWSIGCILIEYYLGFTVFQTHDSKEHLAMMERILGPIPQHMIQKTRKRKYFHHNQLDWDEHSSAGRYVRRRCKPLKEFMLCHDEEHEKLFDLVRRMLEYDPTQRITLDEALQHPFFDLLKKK
# How it was run: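 Recombinant human Clk4 (25 nM) phosphorylated RS repeat peptide (100 uM) with 1 uM ATP in Tris pH 7.5/MgCl2/EGTA/DTT/Triton buffer for 4.5 h at room temperature. Residual ATP was quantified by Kinase-Glo luciferase luminescence.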
# [11] = target: Ubiquitin carboxyl-terminal hydrolase 1 (Homo sapiens) (UniProt O94782); experiment: Inhibitors of USP1/UAF1: Pilot qHTS (AID 504865); also: nearly all actives have a fitted effect of over 35% in size; also: potency is read from the fitted curve at half-maximal effect
# Chain of Ubiquitin carboxyl-terminal hydrolase 1 (Homo sapiens) (O94782 whole entry, looked up): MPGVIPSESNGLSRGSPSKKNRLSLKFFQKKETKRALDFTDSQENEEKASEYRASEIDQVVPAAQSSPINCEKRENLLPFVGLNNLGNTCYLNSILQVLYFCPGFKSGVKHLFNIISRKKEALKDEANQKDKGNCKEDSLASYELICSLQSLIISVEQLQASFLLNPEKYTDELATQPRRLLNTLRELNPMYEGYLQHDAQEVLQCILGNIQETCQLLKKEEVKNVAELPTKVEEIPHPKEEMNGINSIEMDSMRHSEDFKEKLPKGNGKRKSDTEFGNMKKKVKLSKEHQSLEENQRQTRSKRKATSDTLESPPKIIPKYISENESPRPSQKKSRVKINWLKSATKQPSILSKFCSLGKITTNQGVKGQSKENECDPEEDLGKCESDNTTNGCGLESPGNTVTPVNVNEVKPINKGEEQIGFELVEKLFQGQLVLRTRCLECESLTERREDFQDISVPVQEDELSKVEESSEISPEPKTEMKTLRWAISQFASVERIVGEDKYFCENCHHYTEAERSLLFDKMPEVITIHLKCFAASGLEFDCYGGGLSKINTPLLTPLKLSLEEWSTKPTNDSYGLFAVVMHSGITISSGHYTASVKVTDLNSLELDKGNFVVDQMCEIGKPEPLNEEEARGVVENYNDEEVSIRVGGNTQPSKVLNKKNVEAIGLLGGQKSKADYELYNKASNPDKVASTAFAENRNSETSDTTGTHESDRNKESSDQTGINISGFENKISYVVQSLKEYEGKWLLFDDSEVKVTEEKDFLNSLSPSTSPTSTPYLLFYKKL
# How it was run: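 USP1/UAF1 complex (1nM) preincubated with compound 15 min at room temperature, then Ub-Rho substrate (150nM final) added. Fluorescence read kinetically at 480/540 nm, 6 reads every 60 seconds. Buffer: 50mM HEPES pH 7.8, 0.5mM EDTA, 0.1 mg/ml BSA, 1mM TCEP, 0.01% Tween-20.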
# [12] = Primary qHTS for small molecule stabilizers of the endoplasmic reticulum resident proteome: Secreted ER Calcium Modulated Protein (SERCaMP) assay (AID 1508630); also: % is scaled to controls: 0 for no effect and ±100 for the full control effect
# How it was run: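 GLuc-SERCaMP-expressing SH-SY5Y cells, pretreated 16 h with compound, are challenged with thapsigargin to empty ER calcium stores; after 4 h, coelenterazine is added directly to the medium and luminescence is imaged.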
# [13] = target: Lysosomal acid glucosylceramidase (Homo sapiens) (UniProt P04062); experiment: Glucocerebrosidase-p2 (AID 348; in the data active = potency below about 10 µM; also: potency is read from the fitted curve at half-maximal effect); conditions: purified GBA, blue fluorogenic substrate, 40 min
# Chain of Lysosomal acid glucosylceramidase (Homo sapiens) (P04062 whole entry, looked up): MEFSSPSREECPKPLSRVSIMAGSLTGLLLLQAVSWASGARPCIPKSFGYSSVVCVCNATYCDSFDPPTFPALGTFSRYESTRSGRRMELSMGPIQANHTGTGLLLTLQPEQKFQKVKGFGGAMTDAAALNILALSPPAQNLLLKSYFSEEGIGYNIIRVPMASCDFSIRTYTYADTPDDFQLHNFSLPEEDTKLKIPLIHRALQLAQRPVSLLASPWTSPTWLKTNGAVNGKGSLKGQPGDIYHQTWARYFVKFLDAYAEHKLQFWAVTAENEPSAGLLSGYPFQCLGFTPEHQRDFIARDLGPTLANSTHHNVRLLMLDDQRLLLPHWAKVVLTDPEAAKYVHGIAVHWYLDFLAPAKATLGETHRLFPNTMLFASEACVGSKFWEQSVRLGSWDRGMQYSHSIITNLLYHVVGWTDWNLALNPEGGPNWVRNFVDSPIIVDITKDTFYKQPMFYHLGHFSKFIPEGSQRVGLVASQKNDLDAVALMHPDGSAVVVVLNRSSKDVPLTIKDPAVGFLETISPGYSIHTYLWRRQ
# How it was run: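 Compounds titrated from 0.6 nM upwards against 0.2 nM enzyme in pH 5.9 citric acid/KH2PO4, taurocholate, tween-20; blue fluorogenic substrate 80 uM, 40 min room temperature, stopped and read Ex 365/Em 440 for AC50.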
# [14] = target: 3',5'-cyclic-AMP phosphodiesterase 4B (Homo sapiens) (UniProt Q07343); experiment: qHTS Assay for Inhibitors of PDE-IV (AID 607; active = well fitted activation curve with a large enough effect in the main read-out, with a control signal flat, not every such curve was filed as active; also: % of control where 0% means no effect)
# Chain of 3',5'-cyclic-AMP phosphodiesterase 4B (Homo sapiens) (Q07343 whole entry, looked up): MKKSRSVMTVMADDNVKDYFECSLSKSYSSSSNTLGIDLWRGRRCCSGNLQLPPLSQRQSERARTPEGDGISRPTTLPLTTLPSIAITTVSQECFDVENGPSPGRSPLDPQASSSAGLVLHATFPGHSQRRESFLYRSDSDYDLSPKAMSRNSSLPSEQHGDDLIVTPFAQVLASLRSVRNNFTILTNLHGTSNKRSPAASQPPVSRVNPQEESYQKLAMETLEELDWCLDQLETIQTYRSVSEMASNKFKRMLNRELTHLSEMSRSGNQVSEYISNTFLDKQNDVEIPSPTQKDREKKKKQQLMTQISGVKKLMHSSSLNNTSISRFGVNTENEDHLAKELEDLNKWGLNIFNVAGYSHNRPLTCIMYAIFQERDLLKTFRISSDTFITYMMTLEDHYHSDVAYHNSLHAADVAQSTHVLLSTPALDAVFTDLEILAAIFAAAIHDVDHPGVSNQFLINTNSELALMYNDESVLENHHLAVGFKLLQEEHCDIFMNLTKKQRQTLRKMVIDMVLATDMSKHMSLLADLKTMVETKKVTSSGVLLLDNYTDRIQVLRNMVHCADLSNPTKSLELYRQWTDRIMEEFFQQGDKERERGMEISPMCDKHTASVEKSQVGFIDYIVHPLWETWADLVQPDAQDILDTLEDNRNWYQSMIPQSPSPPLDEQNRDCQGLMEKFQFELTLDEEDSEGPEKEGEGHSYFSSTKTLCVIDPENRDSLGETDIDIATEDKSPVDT
# How it was run: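 Cell-based read-out of cAMP via a modified cyclic nucleotide-gated channel and membrane potential dye (535/590 nm) in HEK293 cells expressing PDE4 endogenously. Compounds tested up to 22.9 uM final; 100 uM RO 20-1724 reference.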
# [15] = target: Dual specificity protein kinase CLK4 (Homo sapiens) (UniProt Q9HAZ1); experiment: qHTS Assay for Inhibitors of CDC-like Kinase 4 (ADP-Glo Assay) (AID 1771); also: % is scaled to controls: 0 for no effect and ±100 for the full control effect; nearly all actives have a fitted effect of over 70% in size
# How it was run: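 Luminescence from ADP-Glo reports ADP produced by 25 nM Clk4 acting on 100 uM RS repeat peptide with 1 uM ATP over 1 hr at room temperature; residual ATP is depleted before ADP is converted to ATP for detection.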
# [16] = target: Dual specificity protein kinase CLK4 (Homo sapiens) (UniProt Q9HAZ1); experiment: qHTS Assay for Inhibitors of CDC-like Kinase 4 (ADP-FP Assay) (AID 1795); also: % is scaled to controls: 0 for no effect and ±100 for the full control effect; nearly all actives have a fitted effect of over 60% in size
# How it was run: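 Recombinant human Clk4 (6.25 nM) phosphorylated RS repeat peptide (100 uM) with 1 uM ATP in Tris pH 7.5/MgCl2/EGTA/DTT/Triton buffer for one hour. ADP was quantified by Transcreener competitive fluorescence polarization against an ADP calibration curve.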
# [17] = target: Cytochrome P450 2D6 (Homo sapiens) (UniProt P10635); experiment: qHTS Assay for Inhibitors and Substrates of Cytochrome P450 2D6 (AID 891); also: potency is read from the fitted curve at half-maximal effect; nearly all actives have a fitted effect of over 60% in size
# Chain of Cytochrome P450 2D6 (Homo sapiens) (P10635 whole entry, looked up): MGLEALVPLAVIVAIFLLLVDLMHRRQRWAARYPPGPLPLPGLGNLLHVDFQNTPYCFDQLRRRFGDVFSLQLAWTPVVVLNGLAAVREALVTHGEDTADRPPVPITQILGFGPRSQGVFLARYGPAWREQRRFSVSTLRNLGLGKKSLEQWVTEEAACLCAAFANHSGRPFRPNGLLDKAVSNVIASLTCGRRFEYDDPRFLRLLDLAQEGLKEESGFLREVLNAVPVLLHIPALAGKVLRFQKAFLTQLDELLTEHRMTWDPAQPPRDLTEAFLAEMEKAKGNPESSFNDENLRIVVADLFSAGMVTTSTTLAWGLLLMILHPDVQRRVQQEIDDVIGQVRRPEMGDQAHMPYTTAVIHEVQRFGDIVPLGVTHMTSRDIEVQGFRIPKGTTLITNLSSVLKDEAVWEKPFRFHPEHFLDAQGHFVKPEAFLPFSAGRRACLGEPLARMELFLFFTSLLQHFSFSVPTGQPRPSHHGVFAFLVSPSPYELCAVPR
# How it was run: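 Human CYP2D6 (5 nM) with 30 uM Luciferin-ME EGE (at Km) in 100 mM KPO4, compound preincubated 10 min, then NADPH regeneration system for 60 min at room temperature. Luciferin read by luminescence; normalized to 1.43 uM quinidine.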
# [18] = target: Cytochrome P450 2C19 (Homo sapiens) (UniProt P33261); experiment: qHTS Assay for Inhibitors and Substrates of Cytochrome P450 2C19 (AID 899); also: potency is read from the fitted curve at half-maximal effect; nearly all actives have a fitted effect of over 60% in size
# How it was run: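 Luminescent read-out of luciferin formed from Luciferin-H EGE (10uM, equal to KM). Enzyme 5nM in 50mM KPO4; compound added, 10 min at 37C, then NADPH regenerating system for 60 min at 37C. Full inhibition defined by 57uM ketoconazole.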
# [19] = qHTS Assay for Identification of Small Molecule Agonists for Hypoxia Response Element Signaling Pathway (AID 914; active = well fitted activation curve with a large enough effect in the signal ratio, with a control signal flat, not every such curve was filed as active; the % refers to the signal ratio; also: % of control where 0% means no effect); conditions: ME-180 (cervical carcinoma) HRE-bla reporter, beta-lactamase ratio, CoCl2, 17 h; activation: active compounds read high
# How it was run: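 Compounds in a titration series were added to ME-180 reporter cells alongside an EC50 level of CoCl2. After 17 hours, beta-lactamase activity was read as the 460nm/530nm emission ratio of CCF4, giving AC50 values.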
Structure (SMILES),"activity change, negative = inhibition [1]",Potency [2],"activity change, negative = inhibition [3]","activity, negative = inhibition [4] [%]",Potency [5] [µM],Potency [6] [µM],Potency [7],Potency [8],Potency [9],Potency [10],Potency [11],outcome [12],Potency [13] [µM],Potency [14],Potency [15],Potency [16],Potency [17],Potency [18],activation [19] [%]
Clc1ccccc1-c1nc(NCc2cccnc2)c2ccccc2n1,-8.93%,0.631 µM (active),17.1%,-13.8,> 46,> 46,inactive,2.51 µM (active),inactive,28.2 µM (active),20 µM (active),inactive,–,–,–,–,–,–,–
Cn1c(=O)c(-c2cc(F)cc(F)c2)nc2cncnc21,-3.06%,0.631 µM (active),3.39%,5.34,> 9.22,> 46,inactive,–,inactive,–,inactive,inactive,> 11.4,inactive,inactive,inactive,–,–,–
O=c1c(-c2ccc(F)cc2)nc2cnc(N3CCOCC3)nc2n1CCc1ccccc1,79.3% [activator] (active),25.1 µM (active),103% [activator] (active),–,> 9.22,> 46,–,–,–,–,inactive,inactive,> 11.4,inactive,inactive,inactive,–,–,–
N#Cc1cccc(-c2nc(NCc3cccs3)c3ccccc3n2)c1,-7.71%,0.316 µM (active),-16.7%,-29.9,> 46,> 46,inactive,3.98 µM (active),inactive,inactive,–,inactive,> 11.4,–,–,–,–,–,–
COc1ccc2[nH]cc(CCNc3cc(-c4ccccc4C)ncn3)c2c1,-2.94%,1 µM (active),-8.49%,-6.58,> 46,> 46,–,5.01 µM (active),inactive,25.1 µM (active),inactive,inactive,> 11.4,inactive,–,–,7.94 µM (active),7.94 µM (active),–
COCCn1c(=O)c(-c2ccc(OC)cc2)nc2cnc(N3CCOCC3)nc21,-13.6%,–,8.4%,25.9,> 9.22,> 46,inactive,–,–,–,inactive,inactive,> 11.4,inactive,inactive,inactive,–,–,–
Cn1c(=O)c(-c2cccc(F)c2)nc2cncnc21,-15.2%,–,8.36%,-5.84,> 9.22,> 46,inactive,–,inactive,inactive,inactive,inactive,> 11.4,inactive,–,–,–,–,-8.58
